# Measured values from the supplement of paper PMC9694430.
# Assays:
# Test in all cases: thermal shift delta Tm vs DMSO control; higher = stronger stabilization (binding)
# Settings in all cases: 12.5 µM; protein concentration 2 µM
# LOC_OS02G45750-cb003 = test system: LOC_OS02G45750-cb003
# Outline: (§1)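 Rice kinase domain constructs were expressed in E. coli, purified, and tested by differential scanning fluorimetry with compound added in DMSO. Each well of a 96-well plate held 19.5 μl of 2 μM kinase in 100 mM potassium phosphate pH 7.5, 150 mM NaCl, 10% glycerol and 5 × SYPRO Orange, and fluorescence was read from 25°C to 95°C at 0.05°C/s. The melting temperature shift is the mean of triplicates, taken against protein with DMSO alone after Boltzmann fitting.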
# LOC_OS02G54510-cb004 = test system: LOC_OS02G54510-cb004
# Outline: as §1
# LOC_OS03G04050-cb001 = test system: LOC_OS03G04050-cb001
# Outline: as §1
# LOC_OS03G12390-cb001 = test system: LOC_OS03G12390-cb001
# Outline: as §1
# LOC_OS03G27990-cb004 = test system: LOC_OS03G27990-cb004
# Outline: as §1
# LOC_OS03G50450-cb001 = test system: LOC_OS03G50450-cb001
# Outline: as §1
# LOC_OS03G50810-cb003 = test system: LOC_OS03G50810-cb003
# Outline: as §1
# LOC_OS04G35114-cb001 = test system: LOC_OS04G35114-cb001
# Outline: as §1
# LOC_OS04G38480-cb003 = test system: T1, LOC_OS04G38480-cb003
# T1 sequence (whole entry): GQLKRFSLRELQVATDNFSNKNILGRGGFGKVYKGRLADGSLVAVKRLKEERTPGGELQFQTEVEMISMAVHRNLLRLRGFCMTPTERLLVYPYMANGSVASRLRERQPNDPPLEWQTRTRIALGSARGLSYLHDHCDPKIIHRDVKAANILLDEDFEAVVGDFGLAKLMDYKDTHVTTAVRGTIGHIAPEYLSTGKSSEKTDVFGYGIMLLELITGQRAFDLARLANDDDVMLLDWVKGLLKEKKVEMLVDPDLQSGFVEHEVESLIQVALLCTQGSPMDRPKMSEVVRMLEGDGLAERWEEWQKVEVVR
# Outline: as §1
# LOC_OS04G41100-cb001 = test system: T2, LOC_OS04G41100-cb001
# T2 sequence (whole entry): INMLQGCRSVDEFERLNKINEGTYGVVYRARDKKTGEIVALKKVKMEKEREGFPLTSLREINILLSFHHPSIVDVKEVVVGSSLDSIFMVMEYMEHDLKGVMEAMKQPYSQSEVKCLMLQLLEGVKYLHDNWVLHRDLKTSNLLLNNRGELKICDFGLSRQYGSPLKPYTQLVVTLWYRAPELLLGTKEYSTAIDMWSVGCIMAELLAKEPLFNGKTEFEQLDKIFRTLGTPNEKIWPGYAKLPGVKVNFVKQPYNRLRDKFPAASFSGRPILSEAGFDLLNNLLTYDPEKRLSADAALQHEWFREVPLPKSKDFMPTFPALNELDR
# Outline: as §1
Compound,thermal shift delta Tm (LOC_OS02G45750-cb003) [°C],thermal shift delta Tm (LOC_OS02G54510-cb004) [°C],thermal shift delta Tm (LOC_OS03G04050-cb001) [°C],thermal shift delta Tm (LOC_OS03G12390-cb001) [°C],thermal shift delta Tm (LOC_OS03G27990-cb004) [°C],thermal shift delta Tm (LOC_OS03G50450-cb001) [°C],thermal shift delta Tm (LOC_OS03G50810-cb003) [°C],thermal shift delta Tm (LOC_OS04G35114-cb001) [°C],thermal shift delta Tm (LOC_OS04G38480-cb003) [°C],thermal shift delta Tm (LOC_OS04G41100-cb001) [°C]
Cc1cc(O)c2c(c1)C(=O)c1cccc(O)c1C2=O [Chrysophanic Acid],0.14,-1.28,-0.08,-1.54,0.02,0.03,-0.82,0.09,-1.19,0.06
CCS(=O)(=O)Nc1ccc2c(c1)/C(=C(/Nc1ccc(CN3CCCCC3)cc1)c1ccccc1)C(=O)N2 [Hesperadin],14.4,0.53,0.02,8.56,2.77,2.45,11.8,13.2,4.11,0.76
CCOc1cc2ncc(C#N)c(Nc3ccc(F)c(Cl)c3)c2cc1NC(=O)/C=C/CN(C)C [Pelitinib (EKB-569)],4.93,0.37,0.32,0.42,3.2,0.73,1.15,5.5,0.56,0.56
Cn1cnc(N)c2ncnc1-2 [3-Methyladenine (3-MA)],0.36,0.39,0.47,-0.25,0.15,0.39,0.4,0.91,1.15,0.12
Cn1cc(-c2ccc3c(c2)CCN3C(=O)Cc2cccc(C(F)(F)F)c2)c2c(N)ncnc21,4.4,2.71,0.45,0.39,0.12,0,0.95,2.08,1.08,1.28
O=C1NC(=O)C(=Cc2ccc(-c3ccc(F)cc3)o2)S1 (stereo in doubt),0.93,0.18,0.6,0.59,0.53,0.23,0.29,1.05,0.83,0.69
COc1ccc(-c2nc(N3CCOCC3)c3sc(CN(C)c4ncc(C(=O)NO)cn4)cc3n2)cn1,0.52,0.27,0.23,-0.11,0.18,-0.05,0.23,0.64,0.82,0.24
Cc1c(C(=O)Nc2ccc(Oc3ccnc4[nH]cc(-c5ccccc5)c34)c(F)c2)c(=O)n(-c2ccc(F)cc2)n1C,1.92,-0.32,0.37,1.39,0.47,0.52,1.79,5.04,3.56,1.06
CC(C)(C)NS(=O)(=O)c1cncc(-c2cc(F)c3nc(N)nn3c2)c1,0.74,0.24,0.64,0.19,0.94,0.53,0.4,0.87,0.98,0.29
COc1cc2nccc(Oc3ccc(NC(=O)Nc4cc(C)on4)c(Cl)c3)c2cc1OC [Tivozanib (AV-951)],2.56,3.55,0.02,1.3,0.02,-0.03,2.67,3.47,4.03,0.72
Cc1cc(Nc2cc(CN3CCOCC3)c3nc(C)c(Cc4ccc(Cl)cc4F)n3n2)n[nH]1,3.56,3.12,-0.22,1.36,0.01,0.47,4.81,2.03,2.46,3.22
O=C(NCc1cccc(O)c1)Nc1nc(-c2ccncc2)cs1,-1.72,0.56,1.15,0.54,1.06,0.51,0.05,1.65,0.86,0.95
Cc1ncc(-c2ccnc(Nc3ccc(S(C)(=O)=O)cc3)n2)n1C(C)C,4.52,0.65,0.19,3.93,0.85,0.58,1.7,1.83,2.87,4.97
O=C1NC(=O)C(c2ccccc2[N+](=O)[O-])=C1Nc1ccc(O)c(Cl)c1,1.34,0.07,0.14,2.25,0.15,-0.05,0.88,1.02,2.72,0.23
C[S+]([O-])c1ccc(-c2nc(-c3ccc(F)cc3)c(-c3ccncc3)[nH]2)cc1 (stereo not given),1.21,0.81,1.08,0.78,0.58,0.08,0.32,1.35,1.26,1.23
C#Cc1cccc(Nc2ncnc3cc(OCCOC)c(OCCOC)cc23)c1 [Erlotinib],4.13,0.7,0.03,2.11,0.02,-0.06,1.07,6.16,1.65,-0.05
COc1cccc(-c2cc(=O)c3ccccc3o2)c1N,-0.15,0.15,0.23,0.21,0.01,0.16,0.04,0.26,-0.06,0.2
COc1cc(N2CCN(C)CC2)ccc1Nc1nccc(-c2cn(C)c3cnccc23)n1,2.73,0.02,0.3,9.57,0.05,-0.05,1.79,4.35,1.32,0.51
C[C@H](NC(=O)/C(C#N)=C/c1cccc(Br)n1)c1ccccc1,-0.81,-0.57,0.05,-2.64,-2.84,0.09,-1.35,-1.1,0.59,-0.11
Cc1ccc(C(=O)Nc2ccc(Oc3cc4cnn(C)c4cc3-c3cn[nH]c3)c(F)c2)c(=O)n1-c1ccc(F)cc1,1.6,0.17,1.07,0.61,0.79,1.3,1.13,0.73,3.19,1.32

Compound,thermal shift delta Tm (LOC_OS02G45750-cb003) [°C],thermal shift delta Tm (LOC_OS02G54510-cb004) [°C],thermal shift delta Tm (LOC_OS03G04050-cb001) [°C],thermal shift delta Tm (LOC_OS03G12390-cb001) [°C],thermal shift delta Tm (LOC_OS03G27990-cb004) [°C],thermal shift delta Tm (LOC_OS03G50450-cb001) [°C],thermal shift delta Tm (LOC_OS03G50810-cb003) [°C],thermal shift delta Tm (LOC_OS04G35114-cb001) [°C],thermal shift delta Tm (LOC_OS04G38480-cb003) [°C],thermal shift delta Tm (LOC_OS04G41100-cb001) [°C]
C=CC(=O)N[C@H]1CCOC[C@H]1Nc1ncc2cc(-c3c(Cl)c(OC)cc(OC)c3Cl)ccc2n1,1.19,-0.3,0.08,-0.37,-0.08,0.02,-0.2,0.09,0.04,0.17
CC(C)(O)CC(=O)NCCn1ccc2ncnc(Nc3ccc(Oc4cccc(C(F)(F)F)c4)c(Cl)c3)c21,0.62,-0.25,0.51,1.74,0.47,0.94,1.03,0.12,1.78,0.52
C=C[C@@](C)(/C=C/c1ccc(O)cc1)CCC=C(C)C [Bakuchiol],-0.82,-0.05,0.71,-0.13,0.37,0.04,0.28,0.46,0.81,0.44
CNC(=O)Nc1ccc(-c2nc(N3CC4CCC(C3)O4)c3cnn(C4CCC5(CC4)OCCO5)c3n2)cc1,0.68,0.19,0.28,0.26,0.16,0.34,-0.43,0.16,1.69,0.57
"CCCS(=O)(=O)Nc1ccc(F)c(C(=O)c2c[nH]c3ncc(-c4ccc(Cl)cc4)cc23)c1F [Vemurafenib (PLX4032, RG7204)]",9.27,1.86,0.64,4.44,0.69,1.54,2.6,4.48,4.49,0.68
CN(C)CCCn1cc(C2=C(c3c[nH]c4ccccc34)C(=O)NC2=O)c2ccccc21,0.99,0.36,0.65,0.12,0.5,1.02,0.83,1.37,-0.32,0.65
Cc1cc(Nc2ncnc3ccc(-c4ccc(CNCCS(C)(=O)=O)o4)cc23)ccc1Oc1ccn2ncnc2c1 [HER2-Inhibitor-1],2.59,0.24,0.79,0.49,0.37,0.76,1.21,4.39,1.57,0.72
CCc1cncnc1N1CCN(Cc2nc3ccc(C(F)(F)F)cc3[nH]2)CC1,0.59,0.3,0.39,-0.06,0.33,0.04,0.36,0.25,0.52,0.52
O=C(Nc1ccccc1C(=O)NC1CCCCNC1=O)c1cc2ccccc2s1 (stereo not given),0.67,0.07,0.19,-0.24,0.15,0.22,0.43,0.94,1.47,0.17
c1nc2c(NC3CCCCC3)nc(Nc3ccc(N4CCOCC4)cc3)nc2[nH]1 [Reversine],8.28,4.92,0.32,9.58,5.33,9.57,5.17,6.36,3.21,0.65
CN1CCN(CCOc2cc(OC3CCOCC3)c3c(Nc4c(Cl)ccc5c4OCO5)ncnc3c2)CC1 [Saracatinib (AZD0530)],2.36,0.77,0.38,2.47,1.15,0.13,3.05,7.08,3.11,0.53
O=c1cc(N2CCOCC2)oc2c(-c3cccc4c3sc3ccccc34)cccc12,1.11,0.33,0.66,-0.18,0.6,0.91,0.32,0.58,0.87,-0.31
COc1cc(Nc2ncc(F)c(Nc3ccc4c(n3)N(COP(=O)(O)O)C(=O)C(C)(C)O4)n2)cc(OC)c1OC [R788 (Fostamatinib) Disodium],2.5,0.47,0.33,1.17,1.08,7.52,2.27,2.02,2.06,0.34
O=c1cc(-c2cccc3c2Sc2ccccc2S3)oc(N2CCOCC2)c1,0.06,-0.02,0.45,0.59,-0.19,-0.07,0.13,-0.05,1.71,0.74
Cc1[nH]nc2ccc(-c3cncc(OC[C@@H](N)Cc4ccccc4)c3)cc12,2.29,0.14,0.35,3.08,0.34,0.59,1.41,1.06,0.62,1.9
O=C(Nc1cc(C(F)(F)F)cc(C(F)(F)F)c1)c1cc(Cl)ccc1O,0.1,-0.16,0.55,1.46,0.24,0.5,0.7,0.29,0.16,0.52
CS(=O)(=O)N1CCN(Cc2cc3nc(-c4cccc5[nH]ncc45)nc(N4CCOCC4)c3s2)CC1 [Pictilisib (GDC-0941)],0.86,0.25,0.28,0.14,0.17,0.22,1.56,1.73,-0.11,0.72
N#Cc1cnc(Nc2cc(NC[C@H]3CNCCO3)c(C(F)(F)F)cn2)cn1,3.09,0.4,0.6,0.36,0.89,0.52,1.11,1.35,1.02,0.96
C1=N/C2=N/c3ccc(OCCN4CCCC4)c(c3)COC/C=C/COCc3cccc(c3)C(=C1)N2 [Pacritinib (SB1518)],8.5,3.05,0.14,4.32,4.35,3.76,7.67,10.9,3.66,5.39
